{"source": "PubChem BioAssay AID686921", "about": "(National Center for Advancing Translational Sciences (NCATS), 2013)", "note": "Active and inactive are the calls of the source. The call rests on the fitted dose curve; in most records, active means well fitted curve in the direction sought with a large enough effect; inconclusive means small, poorly fitted or top-dose-only effect, or another doubt; inactive means no such curve, though single readings can be large or run the other way.", "data": [{"experiment": "qHTS screen for inhibitors of ELG1-dependent DNA repair in human embryonic kidney (HEK293T) cells expressing luciferase-tagged ELG1: 5FU Viability Assay for probe SAR", "settings": "HEK293T ELG1-luc, CellTiter-Glo viability, 16 h; series mostly up to 46.1 µM; activity change, negative = inhibition: at the top concentration", "description": "Cancer cells divide rapidly compared to normal cells in the body. During cell division, cancer cells need to duplicate their genome by DNA replication. The failure of genome duplication leads to cancer cells' death. Therefore, inhibitors of DNA replication could specifically kill cancer cells. Based on this concept, many chemotherapeutic agents were developed and have been used to treat cancer patients. However, there are a limited number of agents available in the clinical setting, and some of those that do exist have low efficacy and severe side effects. Therefore, if we can find the compounds that effectively block DNA replication either by directly damaging DNA or by inhibiting other cellular mechanisms, the options for cancer treatment will be broadened. With this in mind, we developed a quantitative high-throughput ELG1-luciferase reporter gene assay. Small molecules that specifically block ELG1 function in response to DNA damage can be identified by monitoring the suppression of luciferase activity. Since ELG1 defines a pathway for repairing DNA damage, agents blocking ELG1 function can be used to sensitize cancer cells to chemotherapeutic agents whose mechanism of action involves the induction of DNA damage. Cytotoxicity of the active compounds in the ELG1 qHTS assay (AID 493107) was assessed using the CellTiter-Glo Luminescent Cell Viability Assay kit (Promega, USA). CellTiter-Glo measures the intracellular ATP present in metabolically active cells using Ultra-Glo as the luciferase to detect ATP levels. In brief, the luciferase in the buffer catalyzes the oxidation of luciferin to oxyluciferin and light which is dependent on ATP. […] DMSO and wells with media alone were used as positive and negative controls, respectively. Inactivity to this assay is the desirable outcome. NIH Molecular Libraries Probe Production Network [MLPCN] NIH Chemical Genomics Center [NCGC] MLPCN Grant: R03 MH092164 Assay Provider: Kyungjae Myung, NHGRI, NIH\nELG1-luc HEK293T cells will be seeded in 1536-well plates at a density of 2,000 cells/well. Approximately 5 hours after plating, compounds will be added to the plate by pin tool transfer and 5-fluorouridine will be added by FRD dispenser (final concentration of 5-fluorouridine =10 µM). 16 hours following the addition of the compounds, cell viability will be measured using CellTiter Glo.", "values": [{"smiles": "Fc1ccc(Nc2nc(-c3ccnc(C(F)(F)F)c3)nc3ccccc23)cc1F", "activity change, negative = inhibition": "11.1% (inactive)"}, {"smiles": "O=[N+]([O-])c1ccc(-c2nc(Nc3ccc(F)c(F)c3)c3ccccc3n2)cc1", "activity change, negative = inhibition": "-1.93% (inactive)"}, {"smiles": "Cc1cc(-c2nc(Nc3ccc(F)c(F)c3)c3ccccc3n2)ccn1", "activity change, negative = inhibition": "22.7% (inactive)"}, {"smiles": "Fc1cc(Nc2nc(-c3ccncc3)nc3ccccc23)ccc1OC(F)(F)F", "activity change, negative = inhibition": "26.8% (inactive)"}, {"smiles": "COc1cc(Nc2nc(-c3ccncc3)nc3ccccc23)ccc1NS(C)(=O)=O", "activity change, negative = inhibition": "27.9% (inactive)"}, {"smiles": "Fc1cccc(-c2ccc(Nc3nc(-c4ccncc4)nc4ccccc34)cc2F)c1", "activity change, negative = inhibition": "24.5% (inactive)"}, {"smiles": "Cc1nc2ccc(Nc3nc(-c4ccncc4)nc4ccccc34)cc2s1", "activity change, negative = inhibition": "30.3% (inactive)"}, {"smiles": "Fc1ccc(Nc2nc(-c3ccnc(N4CCCCC4)c3)nc3ccccc23)cc1F", "activity change, negative = inhibition": "4.06% (inactive)"}, {"smiles": "COc1nccc(-c2nc(Nc3ccc(F)c(F)c3)c3ccccc3n2)c1OC", "activity change, negative = inhibition": "6.79% (inactive)"}, {"smiles": "COc1cc(-c2nc(Nc3ccc(F)c(F)c3)c3ccccc3n2)ccn1", "activity change, negative = inhibition": "36% (inactive)"}, {"smiles": "COc1ccc(-n2c(C)c(C(C)=O)c3ccccc32)cc1", "outcome": "inactive"}, {"smiles": "O=c1cc(-c2nc(Nc3ccc(F)c(F)c3)c3ccccc3n2)cc[nH]1", "activity change, negative = inhibition": "31.2% (inactive)"}, {"smiles": "COc1ccc(-n2c(C)c(C(C)=O)c3cc(O)ccc32)cc1", "activity change, negative = inhibition": "-9.12% (inactive)"}, {"smiles": "Fc1ccc(Nc2nc(-c3ccncc3F)nc3ccccc23)cc1F", "activity change, negative = inhibition": "29.9% (inactive)"}, {"smiles": "Fc1ccc(-c2ccc(Nc3nc(-c4ccncc4)nc4ccccc34)cc2F)cc1", "activity change, negative = inhibition": "-6.05% (inactive)"}, {"smiles": "Fc1cc(Nc2nc(-c3ccncc3)nc3ccccc23)ccc1OCC(F)(F)F", "activity change, negative = inhibition": "20.7% (inactive)"}, {"smiles": "Fc1cccc(Nc2nc(-c3ccncc3)nc3ccccc23)c1", "activity change, negative = inhibition": "20.6% (inactive)"}, {"smiles": "Fc1cc(Nc2nc(-c3ccncc3)nc3ccccc23)ccc1-c1cncnc1", "activity change, negative = inhibition": "13.4% (inactive)"}, {"smiles": "Fc1cc(Nc2nc(-c3ccncc3)nc3ccccc23)ccc1-c1cc(F)c(F)c(F)c1", "activity change, negative = inhibition": "9.22% (inactive)"}, {"smiles": "Fc1cc(Nc2nc(-c3ccncc3)nc3ccccc23)ccc1-c1ccncc1", "activity change, negative = inhibition": "37.6% (inactive)"}, {"smiles": "Fc1ccc(Nc2cc(-c3ccccc3)nc(-c3ccncc3)n2)cc1F", "activity change, negative = inhibition": "35.2% (inactive)"}, {"smiles": "Fc1cc(Nc2nc(-c3ccncc3)nc3ccccc23)ccc1-c1cn[nH]c1", "activity change, negative = inhibition": "30.4% (inactive)"}, {"smiles": "Fc1cc(Nc2nc(-c3ccncc3)nc3ccccc23)ccc1-c1ccc2[nH]ncc2c1", "activity change, negative = inhibition": "-0.733% (inactive)"}]}]}
